For some of these results: Results with a measured potency or affinity are listed apart.

Parameters in all cases: scale not given: direction of the effect not stated beside the values
For assay [1], the target named is Protein translocase subunit SecA (Escherichia coli (strain K12)) (UniProt P10408). Nature of the assay: Assay to Identify E. coli SecA ATPase Inhibitors. It counts as functional. The settings on record: 30 µM.
Assay [2] concerns the target T1, Ubiquitin-activating enzyme e1, putative (Leishmania donovani (strain BPK282A1)) (UniProt E9BSI1).
T1 sequence (whole entry): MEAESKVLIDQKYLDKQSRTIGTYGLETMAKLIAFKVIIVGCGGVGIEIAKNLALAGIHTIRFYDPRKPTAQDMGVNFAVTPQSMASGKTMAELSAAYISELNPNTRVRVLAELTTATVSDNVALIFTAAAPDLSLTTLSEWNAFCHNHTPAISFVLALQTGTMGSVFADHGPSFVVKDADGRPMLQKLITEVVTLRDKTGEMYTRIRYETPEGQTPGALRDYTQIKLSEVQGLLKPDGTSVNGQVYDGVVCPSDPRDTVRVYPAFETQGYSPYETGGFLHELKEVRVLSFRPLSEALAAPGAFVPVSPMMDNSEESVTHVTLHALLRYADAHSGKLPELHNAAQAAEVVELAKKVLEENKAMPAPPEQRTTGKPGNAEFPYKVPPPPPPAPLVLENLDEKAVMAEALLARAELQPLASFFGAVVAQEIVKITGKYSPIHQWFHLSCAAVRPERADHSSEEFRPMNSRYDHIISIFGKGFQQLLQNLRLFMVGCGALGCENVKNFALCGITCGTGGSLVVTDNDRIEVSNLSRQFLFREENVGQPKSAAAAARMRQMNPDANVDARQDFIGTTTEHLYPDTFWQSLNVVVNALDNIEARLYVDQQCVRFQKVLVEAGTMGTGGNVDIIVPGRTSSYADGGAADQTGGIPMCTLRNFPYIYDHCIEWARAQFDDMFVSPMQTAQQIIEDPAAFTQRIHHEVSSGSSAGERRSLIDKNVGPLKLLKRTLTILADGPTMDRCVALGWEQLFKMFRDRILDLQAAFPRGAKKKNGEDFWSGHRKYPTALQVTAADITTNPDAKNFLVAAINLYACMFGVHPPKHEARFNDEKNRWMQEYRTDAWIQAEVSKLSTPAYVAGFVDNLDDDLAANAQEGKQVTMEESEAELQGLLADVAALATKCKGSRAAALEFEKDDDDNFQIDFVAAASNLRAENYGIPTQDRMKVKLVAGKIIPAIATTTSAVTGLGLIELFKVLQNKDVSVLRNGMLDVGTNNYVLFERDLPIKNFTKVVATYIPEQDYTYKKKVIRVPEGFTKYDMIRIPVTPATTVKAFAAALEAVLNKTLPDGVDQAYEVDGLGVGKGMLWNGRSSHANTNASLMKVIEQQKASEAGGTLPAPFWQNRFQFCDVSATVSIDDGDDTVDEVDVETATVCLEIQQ
Kind of assay: Leishmania donovani Ubiquitin Activating Enzyme (LdE1). The format is functional. The conditions noted are these: 30 µM.

The target in assay [3] is AMP-activated protein kinase, AMPK (Homo sapiens) (UniProt P54646+O43741+P54619+Q9UGJ0+Q9Y478+Q13131+Q9UGI9). Nature of the assay: AMP-dependent Kinase enzyme assay. An in vitro enzyme assay that detects ADP turnover that is directly proportional to AMPK activity. This uses naive AMPK that is activated during the assay with MK-8722. The conditions noted are these: 30 µM. It counts as functional.

In assay [4] the target is Sialic acid-binding Ig-like lectin 9 (Homo sapiens) (UniProt Q9Y336). Kind of assay: Hs-Siglec9 ALPHAscreen SOP 20170721. The settings on record: 10 µM.
Assay [5] concerns Trypanosoma cruzi. Nature of the assay: Trypanosoma cruzi phosphomannomutase and mannose-1-phosphate guanylyltransferase assay. It counts as functional. The conditions noted are these: 10 µM.
In assay [6] the target is T2, Arginase-2, mitochondrial (Homo sapiens) (UniProt P78540).
T2 sequence (whole entry): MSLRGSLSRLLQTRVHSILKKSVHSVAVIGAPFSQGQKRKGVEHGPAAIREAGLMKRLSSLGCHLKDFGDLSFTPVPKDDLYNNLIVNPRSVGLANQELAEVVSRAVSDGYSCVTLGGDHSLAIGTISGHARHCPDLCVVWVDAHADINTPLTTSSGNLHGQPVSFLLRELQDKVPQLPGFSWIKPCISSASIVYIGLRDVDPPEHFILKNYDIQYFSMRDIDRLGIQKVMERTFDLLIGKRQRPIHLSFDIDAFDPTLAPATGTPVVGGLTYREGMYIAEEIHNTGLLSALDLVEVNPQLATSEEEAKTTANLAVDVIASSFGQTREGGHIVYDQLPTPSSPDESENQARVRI
Kind of assay: in vitro enzyme assay to detect the production of urea directly proportional to the activity of Arginase II. Also: in the data most compounds retested in dose-response had high values. The format is functional. The conditions noted are these: 33.3 µM.

In assay [7] the target is T3, Proteasome subunit beta (Trypanosoma cruzi) (UniProt O96673).
T3 sequence (whole entry): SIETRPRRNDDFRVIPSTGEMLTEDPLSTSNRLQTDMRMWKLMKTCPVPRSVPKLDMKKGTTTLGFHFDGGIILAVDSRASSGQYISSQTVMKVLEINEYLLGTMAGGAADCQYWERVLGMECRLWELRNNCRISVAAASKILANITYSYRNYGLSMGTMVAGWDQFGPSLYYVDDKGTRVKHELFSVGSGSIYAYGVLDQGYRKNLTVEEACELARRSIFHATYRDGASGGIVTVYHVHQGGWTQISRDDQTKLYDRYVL
Nature of the assay: Trypanosoma cruzi proteasome chymotrypsin-like activity (TcProtChymo) assay. Also: in the data most compounds retested in dose-response had high values. The format is functional. The conditions noted are these: 9.37 µM.

Assay [8] is filed under the species Homo sapiens. Kind of assay: To identify inhibition of the IFN signalling (Jak-Stat) pathway via expression of an eGFP reporter gene under the control of an IFN-stimulated response element (ISRE) containing MxA promoter. The format is functional. The conditions noted are these: 30 µM.
Assay [9] deals with T4, Tyrosyl-tRNA synthetase, putative (Trypanosoma cruzi (strain CL Brener)) (UniProt Q4DSP6).
T4 sequence (whole entry): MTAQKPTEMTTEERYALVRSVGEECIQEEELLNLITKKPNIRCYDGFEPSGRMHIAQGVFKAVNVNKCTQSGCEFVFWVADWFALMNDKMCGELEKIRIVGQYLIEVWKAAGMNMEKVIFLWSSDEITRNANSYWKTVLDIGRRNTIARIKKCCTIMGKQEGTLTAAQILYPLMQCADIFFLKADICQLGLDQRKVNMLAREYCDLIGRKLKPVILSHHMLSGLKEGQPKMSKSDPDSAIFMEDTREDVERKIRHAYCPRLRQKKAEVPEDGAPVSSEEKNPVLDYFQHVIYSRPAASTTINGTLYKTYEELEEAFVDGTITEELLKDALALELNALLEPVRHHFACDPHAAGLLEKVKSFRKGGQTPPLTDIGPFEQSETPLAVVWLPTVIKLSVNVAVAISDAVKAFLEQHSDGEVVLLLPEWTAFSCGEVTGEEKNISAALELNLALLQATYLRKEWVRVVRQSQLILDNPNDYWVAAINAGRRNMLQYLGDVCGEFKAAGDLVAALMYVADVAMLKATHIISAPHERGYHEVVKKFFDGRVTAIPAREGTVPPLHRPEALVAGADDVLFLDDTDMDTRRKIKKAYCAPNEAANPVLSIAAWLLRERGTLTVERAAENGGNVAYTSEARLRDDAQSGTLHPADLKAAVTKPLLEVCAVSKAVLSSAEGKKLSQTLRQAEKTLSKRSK
Nature of the assay: Trypanosoma cruzi tyrosyl tRNA synthetase (TcYRS) _High Tyrosine SOP. Also: in the data most compounds retested in dose-response had high values. The format is functional. The settings on record: 30 µM.

The target in assay [10] is T4, Tyrosyl-tRNA synthetase, putative (Trypanosoma cruzi (strain CL Brener)). Nature of the assay: Trypanosoma cruzi tyrosyl tRNA synthetase (TcYRS) SOP. The conditions noted are these: 30 µM. The format is functional.
In assay [11] the target is Chromo domain-containing protein 1 (Saccharomyces cerevisiae (strain ATCC 204508 / S288c) (Baker's yeast)) (UniProt P32657). Nature of the assay: ScCHD-1 Enzyme Inhibition Assay. Also: in the data most compounds retested in dose-response had high values. The format is functional. The conditions noted are these: 30 µM.
Sequence of Chromo domain-containing protein 1 (Saccharomyces cerevisiae (strain ATCC 204508 / S288c) (Baker's yeast)) (P32657 whole entry, the tested form may be a part): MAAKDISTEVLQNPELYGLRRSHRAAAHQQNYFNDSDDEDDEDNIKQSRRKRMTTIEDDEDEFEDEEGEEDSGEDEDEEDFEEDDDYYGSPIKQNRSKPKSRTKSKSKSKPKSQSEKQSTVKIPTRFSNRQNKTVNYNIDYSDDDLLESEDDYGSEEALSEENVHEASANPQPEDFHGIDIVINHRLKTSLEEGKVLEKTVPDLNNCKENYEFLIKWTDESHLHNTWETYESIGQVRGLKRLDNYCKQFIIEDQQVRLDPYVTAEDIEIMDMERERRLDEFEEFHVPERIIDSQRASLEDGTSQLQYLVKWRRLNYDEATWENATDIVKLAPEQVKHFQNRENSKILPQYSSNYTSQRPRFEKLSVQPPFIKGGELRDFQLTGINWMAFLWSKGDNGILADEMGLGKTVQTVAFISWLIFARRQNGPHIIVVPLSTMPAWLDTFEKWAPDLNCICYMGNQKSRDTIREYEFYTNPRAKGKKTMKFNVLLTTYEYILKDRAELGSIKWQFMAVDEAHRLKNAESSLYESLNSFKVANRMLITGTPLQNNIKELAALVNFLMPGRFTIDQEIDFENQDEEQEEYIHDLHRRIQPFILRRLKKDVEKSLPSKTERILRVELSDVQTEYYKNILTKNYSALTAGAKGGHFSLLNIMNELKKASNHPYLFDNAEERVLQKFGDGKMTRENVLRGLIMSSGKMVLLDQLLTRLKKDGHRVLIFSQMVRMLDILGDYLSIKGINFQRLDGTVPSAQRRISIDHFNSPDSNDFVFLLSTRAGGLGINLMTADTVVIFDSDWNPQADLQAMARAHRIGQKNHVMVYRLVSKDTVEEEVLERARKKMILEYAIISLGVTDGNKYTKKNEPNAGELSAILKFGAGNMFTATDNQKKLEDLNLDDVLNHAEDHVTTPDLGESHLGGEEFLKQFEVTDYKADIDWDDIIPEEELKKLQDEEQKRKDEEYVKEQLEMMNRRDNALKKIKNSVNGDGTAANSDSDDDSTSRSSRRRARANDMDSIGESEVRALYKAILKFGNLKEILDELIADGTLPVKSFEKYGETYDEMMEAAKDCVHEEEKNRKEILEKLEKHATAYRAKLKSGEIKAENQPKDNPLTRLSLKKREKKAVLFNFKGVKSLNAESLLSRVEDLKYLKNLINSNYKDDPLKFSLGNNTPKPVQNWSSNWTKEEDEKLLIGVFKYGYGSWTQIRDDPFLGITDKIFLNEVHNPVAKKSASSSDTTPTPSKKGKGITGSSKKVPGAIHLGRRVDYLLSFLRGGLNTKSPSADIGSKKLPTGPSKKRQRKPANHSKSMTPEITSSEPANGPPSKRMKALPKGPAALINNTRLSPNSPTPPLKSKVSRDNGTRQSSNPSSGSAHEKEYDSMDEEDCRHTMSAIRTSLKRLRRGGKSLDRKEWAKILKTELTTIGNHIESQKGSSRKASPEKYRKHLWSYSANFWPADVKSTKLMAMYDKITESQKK

Sequence of Sialic acid-binding Ig-like lectin 9 (Homo sapiens) (Q9Y336 whole entry): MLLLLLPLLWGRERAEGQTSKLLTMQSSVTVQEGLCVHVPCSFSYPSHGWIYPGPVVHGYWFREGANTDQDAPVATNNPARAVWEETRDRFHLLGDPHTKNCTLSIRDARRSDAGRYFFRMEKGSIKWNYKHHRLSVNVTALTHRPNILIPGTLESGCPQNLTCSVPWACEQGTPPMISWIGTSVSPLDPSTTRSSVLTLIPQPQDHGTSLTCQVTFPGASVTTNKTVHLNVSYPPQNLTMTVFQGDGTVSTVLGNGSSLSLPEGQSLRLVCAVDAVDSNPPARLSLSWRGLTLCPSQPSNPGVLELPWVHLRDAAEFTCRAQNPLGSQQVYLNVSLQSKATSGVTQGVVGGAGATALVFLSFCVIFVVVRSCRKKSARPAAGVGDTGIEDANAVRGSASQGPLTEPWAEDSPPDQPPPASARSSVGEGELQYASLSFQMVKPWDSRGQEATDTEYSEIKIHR
Sequence of Protein translocase subunit SecA (Escherichia coli (strain K12)) (P10408 whole entry): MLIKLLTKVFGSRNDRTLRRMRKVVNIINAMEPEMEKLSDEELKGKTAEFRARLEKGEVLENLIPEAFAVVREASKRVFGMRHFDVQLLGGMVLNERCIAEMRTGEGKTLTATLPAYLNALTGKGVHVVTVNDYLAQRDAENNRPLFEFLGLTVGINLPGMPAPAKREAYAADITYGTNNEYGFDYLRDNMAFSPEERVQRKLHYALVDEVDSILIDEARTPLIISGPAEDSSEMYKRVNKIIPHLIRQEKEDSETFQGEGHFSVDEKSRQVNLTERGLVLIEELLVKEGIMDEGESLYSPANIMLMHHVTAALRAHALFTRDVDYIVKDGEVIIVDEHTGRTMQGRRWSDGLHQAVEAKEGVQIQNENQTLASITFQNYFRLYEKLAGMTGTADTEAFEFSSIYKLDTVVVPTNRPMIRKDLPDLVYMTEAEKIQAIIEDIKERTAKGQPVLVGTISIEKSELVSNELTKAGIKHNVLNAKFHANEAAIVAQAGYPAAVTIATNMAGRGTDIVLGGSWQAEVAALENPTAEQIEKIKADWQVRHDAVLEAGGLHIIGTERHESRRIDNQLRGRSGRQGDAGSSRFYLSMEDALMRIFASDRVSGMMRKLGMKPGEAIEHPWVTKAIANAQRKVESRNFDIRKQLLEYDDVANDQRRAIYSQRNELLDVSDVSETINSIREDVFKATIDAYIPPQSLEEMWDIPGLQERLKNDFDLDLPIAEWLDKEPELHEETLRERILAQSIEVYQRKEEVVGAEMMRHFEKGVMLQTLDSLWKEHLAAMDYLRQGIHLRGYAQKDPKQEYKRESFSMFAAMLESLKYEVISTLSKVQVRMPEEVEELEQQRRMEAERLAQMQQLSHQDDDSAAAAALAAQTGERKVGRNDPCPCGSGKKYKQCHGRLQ

As to `CN(Cc1ccc(F)cc1)CC1(O)CCN(C(=O)c2ccccc2)C1` (stereo not drawn), the Percent Effect is -1.26% in [1]; 4.05% in [2]; 9.4% in assay [3]; 2.19% in assay [4]; -8.1% in [5]; 1.16% in assay [6]. Besides, the Percent Effect in assay [7] stood at 9.98%; in assay [8] it was 15.7%; in [9], 2.15%; in [10] it was 6.49%; in assay [11], 13.1%.
On to `Cc1cc(C)n(CC2CN(CC(=O)Nc3nncs3)CCO2)n1` (stereo not drawn), for which the Percent Effect in assay [1] was -3.97%; in assay [2] it was 15.6%; in assay [3], 1.37%; in assay [4], 0.371%; in assay [5], -6.37%; in [6], 3.2%. Moreover, the Percent Effect is -4.05% in assay [7]; 26.9% in assay [8]; 6.8% in [9]; 12.2% in [10]; -2.27% in [11].
As to `O=C1COc2c(cccc2C(=O)N2CCCCC2Cn2cccn2)N1` (stereo not drawn), the Percent Effect in [1] is -1.42%; in assay [2], 10.4%; in assay [3], 2.71%; in assay [4], 5.65%; in assay [5], -2.84%; in assay [6], 3.16%. Besides, the Percent Effect in assay [7] is 14.6%; in [8], 10.8%; in assay [9] it was 6.67%; in [10], 11.8%; in assay [11], -12.7%.
In the case of `CCn1c(NCc2ccco2)nc2c(C)nn(C)c2c1=O`, the Percent Effect was -2.68% in assay [1]; 20% in assay [2]; 4.54% in [3]; -6.91% in assay [4]; 3.93% in [5]; 92.8% in assay [6]. Further, the Percent Effect is 22.6% in assay [7]; 7.87% in assay [8]; 9.52% in assay [9]; 17.9% in assay [10]; -14% in assay [11].
As to `CC(Cn1cccn1)NC(=O)NCc1ccc(S(N)(=O)=O)cc1` (stereo not drawn), the Percent Effect is -1.8% in assay [1]; 15.6% in assay [2]; 6.57% in assay [3]; -7.88% in assay [4]; -1.27% in [5]; -1.05% in [6]. Besides, the Percent Effect was 13.7% in [7]; 6% in assay [8]; 9.52% in assay [9]; 23.5% in assay [10]; -18.9% in [11].
For `Cc1ccc(C(=O)Nc2cn[nH]c2)cn1`, the Percent Effect in [1] is 0.472%; in [2], 13.2%; in [3], 9.28%; in assay [4], 0.161%; in assay [5] it was -1.13%; in [6], -3.45%. In addition, the Percent Effect in assay [7] was 8.69%; in [8], 6.9%; in assay [9] it was 1.47%; in [10], 19.5%; in assay [11], -10.8%.
For the compound `Cc1ccc(S(=O)(=O)NC(=O)c2cccc3c2OCCO3)c(C)c1`, the Percent Effect was -2.98% in assay [1]; -5.48% in assay [2]; 7.47% in assay [3]; -1.04% in assay [4]; -3.33% in assay [5]; 4.54% in [6]. Also, the Percent Effect in assay [7] was 9.94%; in assay [8], 5.47%; in assay [9], -10.8%; in assay [10] it was -12.5%; in assay [11], -2.7%.
For `CN(C)C(=O)COC[C@]12COC[C@H]1CN(Cc1ccoc1)C2`, the Percent Effect in [1] was -2.44%; in [2], 2.7%; in [3], -3.89%; in [4] it was 10.2%; in assay [5], 5.77%; in assay [6] it was 7.69%. Also, the Percent Effect is 2.49% in assay [7]; 5.51% in assay [8]; 4.3% in assay [9]; 1.24% in [10]; -5.77% in [11].

For the origin of these results see ChEMBL document CHEMBL3988442, “University of Dundee, Small-Polar-MMV Screening Library” (2021).
